# Source: PubChem BioAssay (several laboratories)
# CYP2C9 inhib: inhibitors of human CYP2C9. CYP2C9 Supersomes, luciferin-H conversion, luminescence. P11712. actives 20% (n = 96,000). inhibition, % at 5 µM. AID 777;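 active = blocking of liver enzyme CYP2C9 beyond about 50% at 5 µM, limit read from the data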
# Target sequence (P11712 whole entry, looked up): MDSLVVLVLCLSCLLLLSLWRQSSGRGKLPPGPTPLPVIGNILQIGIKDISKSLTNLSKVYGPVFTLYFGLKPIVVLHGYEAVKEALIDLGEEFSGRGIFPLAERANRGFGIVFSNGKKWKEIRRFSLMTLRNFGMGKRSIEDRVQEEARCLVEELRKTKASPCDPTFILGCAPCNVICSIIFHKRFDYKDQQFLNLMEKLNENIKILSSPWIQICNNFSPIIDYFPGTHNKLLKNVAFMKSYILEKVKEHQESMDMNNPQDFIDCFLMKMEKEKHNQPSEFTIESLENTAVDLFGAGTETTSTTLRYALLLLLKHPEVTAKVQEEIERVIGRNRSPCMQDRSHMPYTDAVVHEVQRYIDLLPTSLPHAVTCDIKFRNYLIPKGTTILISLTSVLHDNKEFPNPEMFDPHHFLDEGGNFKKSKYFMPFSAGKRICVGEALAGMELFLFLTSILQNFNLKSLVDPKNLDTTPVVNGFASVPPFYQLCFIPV
# CYP2C19 inh: blocks human cytochrome P450 2C19. CYP2C19 Supersomes, luciferin-H EGE luminescence, 30 min. inhibition, % at 5 µM. actives 21% (n = 96,000). AID 778;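 active = CYP2C19 inhibition above a set limit at 5 µM in the primary screen, cut at about 50% in these data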;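 also: plate controls were negative control wells for no effect and 2.5 mM tranylcypromine positive control for full effect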
# CYP2C9 activ: increases human cytochrome P450 2C9 activity; activation factor at 5 µM; P11712; recombinant CYP2C9, luciferin-H conversion, luminescence; hits give high values; factor 1 = untreated enzyme, 0 = blocked; actives 1.4% (n = 96,000);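 active = activation factor of 2 or more for CYP2C9 at a 5 µM dose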;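 also: 0 = sulfaphenazole-blocked wells and 1 = vehicle-only wells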
# PostGolgi yeast: growth inhibition of a yeast mutant, post-Golgi transport screen. post-Golgi transport phenotypic cell assay. inhibition, % at 10 µM. actives 0.9% (n = 98,000). AID 739;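 also: yeast cells grown in 1536-well plates; yeast grown about 18 h at 30C before absorbance read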
# PostGolgi ctrl: yeast control strain growth, post-Golgi counter-screen | efflux-deficient yeast background strain, growth absorbance A615, 16 h | inhibition, % at 10 µM | actives 5% (n = 98,000) | AID 738
# CYP2C19 activ: increases human CYP2C19 enzyme activity | P33261 | recombinant CYP2C19, luciferin-H EGE luminescence; hits give high values; 0 = fully inhibited enzyme, 1 = untreated enzyme | activation factor at 5 µM | 96,000 tested, under 10 active;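 active = activation factor of at least 2 at 5 µM in the primary screen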;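 also: 0 = wells with 2.5 mM tranylcypromine and 1 = vehicle-only wells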
# Active calls of the source: *; . = no result shown. Rows were chosen to be rich in hits. Some 32% of all compounds tested hit in one or more screens of this group. Rule as the data show it, unless noted: active = inhibition above about 30%; inactive = the rest.
SMILES,CYP2C9 inhib,CYP2C19 inh,CYP2C9 activ,PostGolgi yeast,PostGolgi ctrl,CYP2C19 activ
CCCN(CCC)C(=S)NC(=O)c1ccc(Cl)cc1Cl,19,47,0.8,2,29,0.5
CC1(C)CC(=O)C2=C(C1)OC(N)=C(C#N)C2CCc1ccccc1 (configuration not stated),.,.,.,-2,12,.
CCOC(=O)CSc1nc2cc(C)ccc2cc1C#N,-5,-9,1.1,1,7,1.1
CC(=O)Nc1ccc2[nH]c(C)cc(=O)c2c1,-9,-9,1.1,0,7,1.1
COc1cccc(NC(=O)C(=O)N/N=C/c2cc(C)n(-c3ccc(Cl)c(Cl)c3)c2C)c1,30,57*,0.7,-2,-7,0.4
O=c1oc2ccccc2n1CCCOc1ccccc1,70*,98*,0.3,2,1,0
CC(=O)c1ccc(N2CCN(CCC#N)CC2)c(F)c1,-2,7,1,-3,2,0.9
COC(=O)Cn1cnc(=O)c(C#N)c1/C=C/N(C)C,0,-14,1,8,2,1.1
Cc1cc(C)n(Cc2ccc(C(=O)O)cc2)n1,4,11,1,-11,-5,0.9
COc1ccccc1-c1nnc(NC(=O)c2ccc(S(=O)(=O)N(C)Cc3ccccc3)cc2)o1,.,.,.,17,7,.
O=C(CSc1nc2ccccc2s1)Nc1nccs1,19,53*,0.8,-1,11,0.5
COCCn1nnnc1CN1CCC(Cc2ccccc2)CC1,.,.,.,4,6,.
CC(CC#CCN1CCOCC1)OCCC#N (configuration not stated),3,-11,1,12,-4,1.1
CNC(=O)c1cc2cc(OC)ccc2n1CCN(C)C,-4,63*,1,6,6,0.4
CSc1ccccc1-n1nnnc1SCC(=O)NCc1cccs1,.,.,.,-5,6,.
Cc1c(O)nc(SC2CC(=O)N(c3ccccc3)C2=O)[nH]c1=O (configuration not stated),-2,-10,1,2,6,1.1
CCn1c(SCC(=O)Nc2cccc(NC(=O)c3cccs3)c2)nnc1-c1ccncc1,72*,31,0.3,1,8,0.7
CCOC(=O)C1=C(CC)Nc2ccccc2N=C1NC(=O)c1cc(S(=O)(=O)N(C)C)ccc1Cl,68*,-2,0.3,-5,-1,1
Cc1cc(=O)[nH]c(SCC(=O)Nc2cccc3ccccc23)c1C#N,86*,26,0.1,-9,15,0.7
CC(C)COC(=O)NCCOC(=O)Nc1cccc(Cl)c1,80*,95*,0.2,-6,7,0
COc1cccc(/C(O)=C2\C(=O)C(=O)N(c3ccccn3)C2c2ccccc2OC)c1 (configuration not stated),15,17,0.9,-7,-1,0.8
Cc1ccc2nc(NCCCO)nc(-c3ccccc3)c2c1,12,6,0.9,-3,25,0.9
CCOC(=O)c1c(NC(=O)COC)sc(C(C)=O)c1C,38,17,0.6,11,11,0.8
Cc1c(C(=O)OCC2CCCO2)[nH]c2c1C(=O)CC(c1ccco1)C2 (configuration not stated),92*,69*,0.1,-3,10,0.3
O=C(NCc1ccccc1)C1CCCN(C(=O)Nc2ccccc2)C1 (configuration not stated),44,67*,0.6,-3,0,0.3
SMILES,CYP2C9 inhib,CYP2C19 inh,CYP2C9 activ,PostGolgi yeast,PostGolgi ctrl,CYP2C19 activ
CC1(C)CC(=O)C2=C(C1)NC(=O)CC2c1ccc(N(CCC#N)CCC#N)cc1 (configuration not stated),-8,-7,1.1,-4,-7,1.1
CCOc1cc(S(=O)(=O)NCc2ccc3c(c2)OCO3)c(C)cc1C,91*,86*,0.1,5,20,0.1
Cc1ccc(S(=O)(=O)Nc2c(C)n(C)n(-c3ccccc3)c2=O)cc1C(=O)NCc1ccccn1,-1,-2,1,-6,-6,1
O=C(NCC1CCCO1)C1C2C=CC3(CN(Cc4cccs4)C(=O)C13)O2 (configuration not stated),17,3,0.8,4,1,1
O=c1c2ccccc2nc(SCc2ccccc2)n1Cc1ccco1,37,9,0.6,19,18,0.9
Cn1c(NC(=O)CCc2ccccc2)cc(=O)n(C)c1=O,7,40,0.9,-5,36*,0.6
O=C1c2ccccc2C(Nc2ccccc2)N1c1cccnc1 (configuration not stated),14,70*,0.9,-5,19,0.3
CCOC(=O)c1c(NC(=O)c2ccccc2)sc2c(O)c(CN(CC)CC)ccc12,47,14,0.5,9,22,0.9
CCC(C)C(NC(=O)C1CCC(C)CC1)C(=O)NC(C(=O)OC)C(C)C (configuration not stated),8,2,0.9,3,4,1
CCn1c(SCC(=O)Nc2ccc(S(=O)(=O)Nc3ccccn3)cc2)nnc1-c1ccncc1,95*,60*,0,-4,-1,0.4
CC(=O)N1CCN(Cc2nc3cc(NC(=O)c4ccccc4C)ccc3n2C)CC1,3,7,1,-18,29,0.9
COc1ccc(C(=O)N(c2ccccc2)C2C=CS(=O)(=O)C2)cc1 (configuration not stated),-6,0,1.1,15,0,1
COc1ccc(NCc2n[nH]c(=O)c3ccccc23)cc1,36,35,0.6,-4,32*,0.6
CC(C)Oc1ccc(C(CC(=O)O)NC(=O)c2cccs2)cc1 (configuration not stated),55*,-7,0.5,-10,3,1.1
CCn1c(=O)c(NC(=O)c2ccccc2)c2n(c1=S)CCCCC2,54*,32,0.5,-4,-4,0.7
COc1ccc(-c2cc(C(F)(F)F)n3nc(C(=O)NCc4ccco4)cc3n2)cc1,15,33,0.8,1,7,0.7
COc1ccc(-c2cc(C(=O)OC3CCOC3=O)c3ccccc3n2)cc1 (configuration not stated),96*,4,0,4,2,1
COc1ccccc1Oc1ccc(S(=O)(=O)N2CCCC2)cc1,78*,56*,0.2,11,10,0.4
CCC(=O)Oc1ccc(C(=O)Nc2ccc3c(c2)C(=O)N(C2CCCCC2)C3=O)cc1,58*,24,0.4,-4,7,0.8
CCOc1cc(C2CC(=O)c3c(ccc4ccccc34)N2)ccc1O (configuration not stated),65*,24,0.3,8,13,0.8
COc1ccc2[nH]c(O)c(NC(C)=O)c2c1,63*,8,0.4,-16,11,0.9
c1cncc(CNc2ccc3c(c2)OCO3)c1,83*,89*,0.2,-3,20,0.1
COc1ccc(C2=NOC(C(=O)NC3CCCCC3)C2)cc1OC (configuration not stated),-83,22,1.8,-12,3,0.8
Cc1cc(C)n(CC(O)Cn2c3ccccc3c3ccccc32)c(=O)n1 (configuration not stated),72*,84*,0.3,-5,29,0.2
Cc1noc(N)c1C(=O)Nc1ccc(C(C)(C)C)cc1,10,18,0.9,-2,10,0.8
O=S(=O)(Nc1ccc2c(c1)nc1n2CCOC1)c1ccc(Cl)cc1,73*,49,0.3,3,2,0.5
